Assay [1] concerns the target human Vitamin D Receptor (VDR), VDR (gene 7421) (UniProt P11473). Nature of the assay: ATG_VDR_TRANS: Attagene TRANS-FACTORIAL HepG2 Assay for human Vitamin D Receptor (VDR) (AID 2283022; active = hit-call score of the fitted dose curve at least 0.9, where 1 is the maximum). The procedure, abridged: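 Steps: transfect HepG2 with GAL4-UAS-driven reporter constructs; dose compounds 24 h; isolate RNA, reverse-transcribe, PCR-amplify with 6-FAM-labelled primer extension and HpaI digestion; quantify fragments by capillary electrophoresis relative to DMSO.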

A short description of assay [2]: BSK_3C_SRB: Viability Assessment in the BioMAP Diversity Plus: 3C Assay (AID 2283023).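 Note: cells read 24 h after compound dosing; fitted both ways against DMSO so a hit may be signal rise or drop.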 The conditions noted are these: primary human endothelial cells (HUVEC). The procedure, abridged:
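Absorbance at 560 nm of sulforhodamine B-stained (0.1%) total protein served as a cytotoxicity readout in human umbilical vein endothelial cells, 24 h after chemical treatment. Signal was fitted bidirectionally relative to DMSO.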

Read-out in assay [3]: Matrix Metallopeptidase 1 (MMP1), MMP1 (gene 4312)
Put plainly: BSK_BE3C_MMP1: BioMAP Diversity Plus: BE3C Assay for Matrix Metallopeptidase 1 (MMP1) Biomarker Activity (AID 2283024). The conditions noted are these: primary human bronchial epithelial cells; actives raise or lower the signal. The procedure, abridged:
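In this multiplexed primary-cell system, human bronchial epithelium received chemicals for 24 h before an ELISA for MMP1. Values reflect bidirectional fits normalised to the DMSO baseline.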

Assay [4] can be described thus: BSK_3C_Vis: BioMAP Diversity Plus: 3C Assay for Morphology Visualization (AID 2283025).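 For AC50: light microscopy image of cell morphology used as background control.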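 Note: fitted both ways so gain or loss versus DMSO counts.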 The conditions noted are these: primary human endothelial cells (HUVEC). The procedure, abridged:
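Light-microscopy morphology readout, 24 h exposure, human primary umbilical vein endothelium; analysed relative to DMSO with bidirectional fitting.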

Assay [5] in a line: BSK_4H_SRB: Viability Assessment in the BioMAP Diversity Plus: 4H Assay (AID 2283027).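 For AC50: curves fitted both ways versus DMSO so AC50 may be loss or gain.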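 Note: cells exposed to compound for 24 h before staining.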 The conditions noted are these: primary human endothelial cells (HUVEC). The essentials:
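Cytotoxicity readout: sulforhodamine B (0.1%) staining of total protein after 10% TCA fixation, measured at 560 nm in human umbilical vein endothelium at 24 h. DMSO set the baseline; fitting was bidirectional.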

The nature of assay [6]: BSK_BE3C_SRB: Viability Assessment in the BioMAP Diversity Plus: BE3C Assay (AID 2283028).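 For AC50: fitted both ways so AC50 may mark signal gain or loss versus DMSO.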 The conditions noted are these: primary human bronchial epithelial cells. The essentials:
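Cells (human bronchial epithelial, primary) are treated with chemicals, and after 24 h the parallel cultures are fixed in 10% TCA. These are then stained with 0.1% SRB and read at 560 nm. Gain or loss of signal is fitted relative to DMSO.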

Read-out in assay [7]: Thrombomodulin, THBD (gene 7056)
Put plainly: BSK_3C_Thrombomodulin: BioMAP Diversity Plus: 3C Assay for Thrombomodulin Biomarker Activity (AID 2283029). The conditions noted are these: primary human endothelial cells (HUVEC); actives raise or lower the signal. The essentials:
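In a multiplexed primary-cell system, human umbilical vein endothelium received chemical and was assayed 24 h later for thrombomodulin by ELISA. Parallel cultures were SRB-stained (0.1% SRB after 10% TCA fixation, read at 560 nm) to flag cytotoxicity.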

Read-out in assay [8]: Urokinase-type plasminogen activator receptor (uPAR), PLAUR (gene 5329)
Put plainly: BSK_4H_uPAR: BioMAP Diversity Plus: 4H Assay for Urokinase-type plasminogen activator receptor (uPAR) Biomarker Activity (AID 2283030). The conditions noted are these: primary human endothelial cells (HUVEC); actives raise or lower the signal. The essentials:
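Cell-surface uPAR ELISA signal, measured 24 h after dosing human umbilical vein endothelial cells, was analyzed with bidirectional fitting relative to DMSO. Parallel SRB staining of total protein tracked overt cytotoxicity.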

Read-out in assay [9]: Vascular endothelial growth factor receptor 2 (Homo sapiens) (UniProt P35968)
Nature of the assay: BSK_4H_VEGFRII: BioMAP Diversity Plus: 4H Assay for Vascular endothelial growth factor receptor 2 (VEGFR2) Biomarker Activity (AID 2283031).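 For AC50: cell-surface VEGFR2 protein level quantified by ELISA.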 The conditions noted are these: primary human endothelial cells (HUVEC); actives raise or lower the signal. The essentials: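 ELISA read-out of VEGFRII in primary human umbilical vein endothelium, taken 24 h after chemical treatment. Responses are expressed relative to DMSO, with bidirectional fitting.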

Read-out in assay [10]: Human Leukocyte Antigen - DR isotype (HLADR), HLA-DRA (gene 3122)
Put plainly: BSK_BE3C_HLADR: BioMAP Diversity Plus: BE3C Assay for Human Leukocyte Antigen - DR isotype (HLADR) Biomarker Activity (AID 2283032). The conditions noted are these: primary human bronchial epithelial cells; actives raise or lower the signal. The essentials:
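BioMAP BE3C format: human bronchial epithelium, 24 h compound treatment, ELISA detection of HLA-DR, with bidirectional analysis relative to DMSO.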

Read-out in assay [11]: Vascular cell adhesion molecule 1 (VCAM1), VCAM1 (gene 7412)
Nature of the assay: BSK_4H_VCAM1: BioMAP Diversity Plus: 4H Assay for Vascular cell adhesion molecule 1 (VCAM1) Biomarker Activity (AID 2283033).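 For outcome: cell-surface VCAM-1 protein measured by ELISA.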 The conditions noted are these: primary human endothelial cells (HUVEC); actives raise or lower the signal. The procedure, abridged: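 In this human endothelial (HUVEC) system, biomarker ELISA was run 24 h after compound addition, and total protein in parallel wells was assessed by SRB at 560 nm; DMSO served as negative control.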

Read-out in assay [12]: Interferon-gamma inducible Protein 10 (IP10), CXCL10 (gene 3627)
Nature of the assay: BSK_BE3C_IP10: BioMAP Diversity Plus: BE3C Assay for Interferon-gamma inducible Protein 10 (IP10) Biomarker Activity (AID 2283034). The conditions noted are these: primary human bronchial epithelial cells; actives raise or lower the signal. The essentials: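 BE3C cells (human bronchial epithelial, primary); 24 h exposure; ELISA for IP-10; DMSO-referenced bidirectional fit.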

Read-out in assay [13]: Monokine induced gamma interferon (MIG), CXCL9 (gene 4283)
Nature of the assay: BSK_BE3C_MIG: BioMAP Diversity Plus: BE3C Assay for Monokine induced gamma interferon (MIG) Biomarker Activity (AID 2283035).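 For outcome: MIG protein measured by ELISA in BE3C cultures after 24 h of dosing.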 The conditions noted are these: primary human bronchial epithelial cells; actives raise or lower the signal. The essentials:
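hu bronchial epithelial 1° cells, 24 h cpd; MIG by ELISA; bidirectional fit, DMSO = baseline.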

Read-out in assay [14]: Transforming growth factor beta 1 (TGFb1), TGFB1 (gene 7040)
Put plainly: BSK_BE3C_TGFb1: BioMAP Diversity Plus: BE3C Assay for Transforming growth factor beta 1 (TGFb1) Biomarker Activity (AID 2283036;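 for outcome: TGF-b1 protein level measured by ELISA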). The conditions noted are these: primary human bronchial epithelial cells; actives raise or lower the signal. The essentials: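 TGF-b1 measured via ELISA, 24 h after chemical dosing of human bronchial epithelial cells (BE3C). Overt cytotoxicity assessed in parallel by SRB (0.1%, TCA-fixed, 560 nm); analysis bidirectional relative to DMSO.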

Read-out in assay [15]: Plasminogen activator inhibitor-1 (PAI1), SERPINE1 (gene 5054)
Nature of the assay: BSK_BE3C_PAI1: BioMAP Diversity Plus: BE3C Assay for Plasminogen activator inhibitor-1 (PAI1) Biomarker Activity (AID 2283037). The conditions noted are these: primary human bronchial epithelial cells; actives raise or lower the signal. The essentials:
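In this multiplexed primary-cell system, bronchial epithelial cells receive test chemical and are sampled at 24 h. PAI-1 is read by ELISA, with DMSO serving as negative control for bidirectional fitting.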

Read-out in assay [16]: urokinase plasminogen activator (uPA), PLAU (gene 5328)
Put plainly: BSK_BE3C_uPA: BioMAP Diversity Plus: BE3C Assay for urokinase plasminogen activator (uPA) Biomarker Activity (AID 2283038).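 For outcome: uPA protein level quantified by ELISA in cell cultures; uPA read one day after compound addition.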 The conditions noted are these: primary human bronchial epithelial cells; actives raise or lower the signal. The procedure, abridged: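 Bronchial epithelial cells (human, primary); chemical 24 h; uPA by ELISA; bidirectional fit vs DMSO. SRB (0.1%, after 10% TCA fixation, 560 nm) in parallel cultures for cytotoxicity.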

Read-out in assay [17]: Urokinase-type plasminogen activator receptor (uPAR), PLAUR (gene 5329)
Nature of the assay: BSK_BE3C_uPAR: BioMAP Diversity Plus: BE3C Assay for Urokinase-type plasminogen activator receptor (uPAR) Biomarker Activity (AID 2283039).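 For outcome: cells exposed to compound for one day before measurement.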 The conditions noted are these: primary human bronchial epithelial cells; actives raise or lower the signal. The essentials: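 Chemically treated human bronchial epithelial cells (lung primary) are assayed for uPAR by ELISA after 24 h, with data fitted in both directions using DMSO as negative control.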

Read-out in assay [18]: Interleukin-6 (IL6), IL6 (gene 3569)
Nature of the assay: BSK_CASM3C_IL6: BioMAP Diversity Plus: CASM3C Assay for Interleukin-6 (IL6) Biomarker Activity for (AID 2283040). The conditions noted are these: primary human coronary artery smooth muscle cells; actives raise or lower the signal.

Read-out in assay [19]: Tissue plasminogen activator (tPA), PLAT (gene 5327)
Put plainly: BSK_BE3C_tPA: BioMAP Diversity Plus: BE3C Assay for Tissue plasminogen activator (tPA) Biomarker Activity (AID 2283041).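 For outcome: tPA level quantified by ELISA one day after compound addition.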 The conditions noted are these: primary human bronchial epithelial cells; actives raise or lower the signal. The essentials:
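Using human lung primary bronchial epithelial cells, tPA was measured by ELISA 24 h after dosing; data fitted relative to DMSO.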

The term AC50 denotes the concentration giving half of the maximal activity seen.

The structures appear in SMILES notation. Results filed as inconclusive are left out. Calls of active or inactive are those of the source. Rule for the calls, unless noted: active = hit-call score of the fitted dose curve at least 0.9, where 1 is the maximum; inactive = score below 0.9.

human Vitamin D Receptor (VDR), VDR (gene 7421), sequence (P11473 whole entry, looked up, the tested form may be a part): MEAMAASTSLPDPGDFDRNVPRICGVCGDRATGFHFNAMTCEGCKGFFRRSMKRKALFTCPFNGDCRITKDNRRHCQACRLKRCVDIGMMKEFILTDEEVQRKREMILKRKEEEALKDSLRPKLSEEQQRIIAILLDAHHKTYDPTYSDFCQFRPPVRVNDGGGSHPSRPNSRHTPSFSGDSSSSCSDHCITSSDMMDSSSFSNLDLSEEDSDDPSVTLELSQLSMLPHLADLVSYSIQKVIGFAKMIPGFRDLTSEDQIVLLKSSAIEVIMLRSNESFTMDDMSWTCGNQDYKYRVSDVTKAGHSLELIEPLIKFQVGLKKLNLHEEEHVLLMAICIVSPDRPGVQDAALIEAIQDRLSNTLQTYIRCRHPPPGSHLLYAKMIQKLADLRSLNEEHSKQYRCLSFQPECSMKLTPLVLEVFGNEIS

Take `CC(C)CCCCCCCOC(=O)CCCCC(=O)OCCCCCCCC(C)C`: the outcome in assay [1], in [2], in assay [3], in [4], in [5] and in assay [6] was inactive. Also, the outcome in [7], in assay [8], in assay [9], in assay [10], in assay [11] and in assay [12] was inactive. Also, the result in assay [13], in assay [14], in assay [15], in assay [16], in [17] and in assay [18] was inactive.
Take `Nc1nc2ncc(CNc3ccc(C(=O)N[C@@H](CCC(=O)O)C(=O)O)cc3)nc2c(=O)[nH]1`: the outcome in assay [1], in assay [2], in [3], in assay [4], in assay [5] and in assay [6] was inactive. The outcome in assay [7], in assay [8], in assay [9], in [10], in [11] and in [12] was inactive. Also, the outcome in assay [13], in assay [14], in assay [15], in assay [16], in assay [17] and in assay [18] was inactive.
Turning to `COc1ccc(/C=C/S(=O)(=O)NC(=O)c2ccc(C)cc2Cl)cc1`, the outcome in assay [1], in assay [2], in [3], in assay [4], in [5] and in [6] was inactive. The outcome in assay [7], in assay [8], in [9], in assay [10], in [11] and in [12] was inactive. For the same compound, the outcome in assay [13], in [14], in assay [15], in assay [16], in [17] and in assay [18] was inactive. The outcome in assay [19] was inactive.
On to `COc1ccc2sc(C(=O)Nc3nnn[nH]3)c(OC(C)C)c2c1`, for which the call in assay [1], in [6], in assay [7], in assay [11], in [13] and in assay [17] was inactive. The AC50 is 12.5 µM (active) in assay [2]; 14.2 µM (active) in assay [3]; 21.9 µM (active) in [4]; 20 µM (active) in assay [5]; 12.7 µM (active) in assay [8]; 17.6 µM (active) in [9]. Also, the AC50 in [10] is 19.9 µM (active); in [12] it was 19.9 µM (active); in [14], 9.17 µM (active); in assay [15], 12.9 µM (active); in [16], 8.38 µM (active); in [19] it was 13.9 µM (active).
On to `CNCc1ccc(NC(=O)c2c[nH]c3c2C(=O)CCC3)cc1`, for which the compound was called inactive in assay [1], in assay [2], in [3], in [4], in assay [5] and in assay [6]. Further, the outcome in assay [7], in assay [8], in assay [9], in [10], in [11] and in assay [12] was inactive. Also, the outcome in assay [13], in [14], in assay [15], in assay [16], in [17] and in assay [18] was inactive. In [19], the outcome was inactive.
Take `CCCCCCc1ccc(O)cc1O`: the compound was called inactive in [1], in [3], in assay [7], in [9] and in assay [18]. Further, the AC50 is 34.9 µM (active) in assay [2]; 39.8 µM (active) in [4]; 35.5 µM (active) in [6]; 36.6 µM (active) in assay [8]; 29.5 µM (active) in assay [10]; 31.8 µM (active) in assay [11]. For the same compound, the AC50 in assay [12] is 32.2 µM (active); in [13], 30.9 µM (active); in [14], 24.6 µM (active); in assay [15], 31.6 µM (active); in assay [16], 31.4 µM (active); in [17], 34.1 µM (active).
Regarding `O=c1[nH]c2ccc(S(=O)CCN3CCC(Cc4ccc(F)cc4)CC3)cc2o1` (stereo not drawn), the result in assay [1], in [2], in assay [3], in assay [4], in [6] and in assay [7] was inactive. Besides, the outcome in assay [9], in assay [10], in [12], in assay [13], in assay [14] and in [15] was inactive. For the same compound, the result in assay [16], in [17], in [18] and in assay [19] was inactive. Besides, the AC50 was 3.97 µM (active) in [5], 12.8 µM (active) in [8] and 15.3 µM (active) in assay [11].

These data come from PubChem BioAssay (EPA / NIEHS).
